Our source for the outcome values is the GenesisPotency data set.

About 3,000 (1%) of roughly 290,000 compounds were called active. No stated cut-off is given here; in the data, active means inhibition mostly above about 36% (no sharp cut-off); inactive means mostly below about 34%. Many of the other results were omitted from the sample, so actives are more common in it than they were.

This experiment deals with T1, Nucleotide-binding oligomerization domain-containing protein 1, Homo sapiens (UniProt Q9Y239).
T1 sequence (whole entry): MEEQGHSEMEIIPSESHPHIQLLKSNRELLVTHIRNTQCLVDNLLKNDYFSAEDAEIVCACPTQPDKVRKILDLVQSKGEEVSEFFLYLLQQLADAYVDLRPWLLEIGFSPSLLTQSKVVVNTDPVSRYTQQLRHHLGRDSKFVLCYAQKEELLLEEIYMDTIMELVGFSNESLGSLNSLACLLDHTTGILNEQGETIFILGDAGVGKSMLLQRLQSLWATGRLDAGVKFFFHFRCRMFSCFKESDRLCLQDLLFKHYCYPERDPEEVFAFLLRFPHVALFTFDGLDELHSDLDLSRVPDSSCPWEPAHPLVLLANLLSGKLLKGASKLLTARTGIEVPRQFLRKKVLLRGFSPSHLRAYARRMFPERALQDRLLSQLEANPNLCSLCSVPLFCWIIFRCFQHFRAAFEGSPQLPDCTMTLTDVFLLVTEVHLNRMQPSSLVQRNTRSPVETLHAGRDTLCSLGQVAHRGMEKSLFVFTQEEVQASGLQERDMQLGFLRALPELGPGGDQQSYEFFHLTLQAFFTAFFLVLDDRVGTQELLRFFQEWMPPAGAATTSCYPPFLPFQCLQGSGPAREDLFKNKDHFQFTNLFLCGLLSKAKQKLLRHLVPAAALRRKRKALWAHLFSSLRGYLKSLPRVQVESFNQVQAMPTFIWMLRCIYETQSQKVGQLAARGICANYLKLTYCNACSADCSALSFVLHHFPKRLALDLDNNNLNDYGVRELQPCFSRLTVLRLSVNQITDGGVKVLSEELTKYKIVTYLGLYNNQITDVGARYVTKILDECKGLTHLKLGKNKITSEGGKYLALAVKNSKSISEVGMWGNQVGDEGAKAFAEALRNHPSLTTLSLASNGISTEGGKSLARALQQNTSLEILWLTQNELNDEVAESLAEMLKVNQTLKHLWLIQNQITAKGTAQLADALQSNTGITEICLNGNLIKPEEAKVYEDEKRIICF
Description: NOD1 signaling inhibitors, primary screen, cell-based, luminescence, uHTS (AID 1578).
As to `CCN(CC)S(=O)(=O)c1cccc(NC(=O)Nc2cccc(C(F)(F)F)c2)c1`, the outcome was active.

`N#C/C(=C(/O)COC(=O)COc1cccc(Br)c1)c1nc2ccccc2[nH]1`: the result was active. As for `CCOC(=O)c1sc(N2C(=O)C(O)=C(C(=O)c3ccco3)C2c2ccco2)nc1C` (centres undefined), the entry is “active”; as for `Cc1ccc(Cc2cnc(N3C(=N)SC(C)C3=O)s2)cc1` (centres undefined), “active”; as for `COc1ccc(NC(=O)/C(Cl)=C(/Cl)S(=O)Cc2ccccc2Cl)cn1` (centres undefined), “active”. Regarding `Cc1cc(C(=O)CN2C(=O)c3ccccc3S2(=O)=O)c(C)n1CC1CCCO1` (centres undefined), the outcome was active. Regarding `CCOc1cc(S(=O)(=O)NCc2ccncc2)ccc1Cl`, the molecule was called active. As for `O=C(NC1CCCCC1)C(c1cccnc1)N(C(=O)CCl)c1cccc(Cl)c1` (centres undefined), the molecule was classed as active. On to `COc1ccccc1/C=C/C(=O)c1c2c(c(C)[nH]c1=O)CCCC2`, for which the result was active. Turning to `O=c1c2c(nc3c(-c4ccc(Cl)cc4)c[nH]n13)CCC2`, the molecule was classed as active. Turning to `CCOC(=O)c1c(-c2ccccc2)oc2cc(Br)c(O)c(C=O)c12`, the result was active. Consider `O=C(NCCc1ccccc1F)c1ccc2c(c1)OCCO2`, for which the molecule was called active. With `CC(NC(=O)OCc1ccccc1)C(=O)Oc1cc2oc(=O)cc(-c3ccccc3)c2cc1Cl` (centres undefined), the outcome was active.

Take `CCCN(CCC)S(=O)(=O)c1ccc(C(=O)Nc2nnc(-c3cc(OC)cc(OC)c3)o2)cc1`: the call was active.

As to `CCOC(=O)c1oc2ccc(S(=O)(=O)n3nc(-c4ccc(OC)cc4)cc3N)cc2c1C`, the molecule was called active. Turning to `O=C(CCl)N(c1ccccc1)c1ccccc1`, the outcome was active. As for `COc1cccc(C(=O)N/N=C(/c2ccccc2)c2ccccn2)c1`, the molecule was classed as active. Regarding `N#Cc1cccc(NC(=O)COC(=O)c2ccccc2C(=O)c2ccc(Cl)c([N+](=O)[O-])c2)c1`, the outcome was active. With `COc1ccc(-c2cc(C(F)(F)F)nc(S(C)(=O)=O)n2)cc1OC`, the outcome was active. Take `COc1ccc(NC(=O)Cn2nnc(-c3ccccc3NS(=O)(=O)c3ccc(OC)cc3)n2)cc1`: the molecule was classed as active. For `COc1ccc2c(C#N)c3ccccn3c2c1`, the call was active. As to `O=C(NCc1ccccc1)C1=C[C@@H](c2csc3ccccc23)C[C@@H](OCCCCO)O1`, the outcome was active. For `CC[n+]1c(C=C2C=C(C)OC(C)=C2)sc2ccccc21.[Cl-]`, the result was active.

On to `CS(=O)(=O)Nc1ccccc1C(=O)Nc1cc(Cl)cc(Cl)c1`, for which the outcome was active. In the case of `CCCCCc1cc(O)c2c(C)cc(=O)oc2c1`, the outcome was active.

For the molecule `COc1ccc(Cn2c(O)c(C=Nc3ccccc3C(=O)O)c3ccccc3c2=O)cc1`, the molecule was classed as active. For `COc1ccc(Nc2oc(COc3ccccc3OC)nc2C#N)cc1`, the result was active. As to `CCCc1nc2c(=O)n(C)c(=O)nc-2n(C)n1`, the result was active. Take `O=C1CCC2S/C(=C/Nc3ccc(C(F)(F)F)cc3)C(=O)N12` (centres undefined): the molecule was classed as active. In the case of `CCOc1cc(/C=C(/C#N)c2ccc(Cl)cc2)cc(Cl)c1OCC(=O)O`, the molecule was classed as active. `Brc1ccc2ncnc(NCc3cccnc3)c2c1`: the outcome was active. Then `Cc1ccc(NC(=O)C2=C(c3ccccc3)S(=O)(=O)CCS2(=O)=O)cc1`, with “active”; and `CCc1ccc(CN(C)C(=O)c2cc(COc3cccc4cnccc34)on2)cc1`, with “active”. Turning to `Br.CCCCCCCCCCn1c2c(c(=N)c3c1CCC3)CCC2`, the result was active. For `O=c1cc(CSc2nnc(-c3cccs3)n2Cc2ccccc2)nc2sc3ccccc3n12`, the molecule was classed as active. On to `c1csc(CCNc2ncnc3sc4c(c23)CCC4)c1`, for which the molecule was called active. On to `O=C(N/N=C/c1ccccn1)c1sc2ccccc2c1Cl`, for which the molecule was called active. `Cn1c2ccccc2c(=O)c2c(=O)n(C3CCCCC3)c(-c3ccco3)nc21`: the outcome was active.

With `COc1cccc(C(=O)Nc2ccc(Oc3cccc(C(F)(F)F)c3)nc2)c1`, the result was active. On to `Cc1ccccc1Nc1nc(N)nc(CCl)n1`, for which the result was active. With `Cc1c(C(=O)N2CCN(Cc3ccc4c(c3)OCO4)CC2)sc2ncnc(N3CCN(c4ccccc4)CC3)c12`, the call was active. As to `CCCN(CC(=O)Nc1ccccc1C)C(=O)CCl`, the call was active.

With `COc1ccc2cc3c(N)nn(C(=O)c4cccc([N+](=O)[O-])c4)c3nc2c1`, the result was active.

In the case of `CC(=O)c1cccc(NC(=O)/C=C/c2ccc([N+](=O)[O-])s2)c1`, the result was active. Turning to `Cc1ccc(-n2nc3c(=O)n(C(C)C(=O)NCCC4=CCCCC4)nc(C)c3c2C)cc1` (centres undefined), the outcome was active. Then `O=C(NC1CCCCC1)C(c1cccnc1)N(C(=O)CCl)c1ccccc1Cl` (centres undefined), with “active”. As for `N#C/C(=C(/O)COC(=O)COc1ccc(Cl)cc1)c1nc2ccccc2[nH]1`, the entry is “active”; as for `COc1ccc(OC)c(Nc2nc(N)nc(CCl)n2)c1`, “active”. In the case of `CN1C(=O)/C(=C/c2ccccc2Cl)Sc2ccc(C(=O)N3CCCC3)cc21`, the molecule was classed as active. Turning to `CN(C)CC(CCC(CN(C)C)C(=O)c1ccccc1)C(=O)c1ccccc1.Cl` (centres undefined), the molecule was called active. On to `O=C(N/N=C/c1ccc([N+](=O)[O-])s1)c1cccc(Br)c1`, for which the outcome was active. On to `Cn1c(/C=C/c2ccc(Cl)cc2Cl)c([N+](=O)[O-])c(=O)n(C)c1=O`, for which the molecule was called active.

Take `CC(C)(C)c1cc(NC(=O)CCl)n(-c2ccccc2)n1`: the call was active. Turning to `Cc1ccc(C(=O)NC2CCCc3c2cnn3-c2ccc(F)cc2F)cn1` (centres undefined), the result was active. As for `COc1ccc(-c2cc(C(F)(F)F)nc(S(=O)(=O)CCCC(=O)Nc3cccc(O)c3)n2)cc1OC`, the entry is “active”; as for `CCC1Sc2ccc(S(=O)(=O)Nc3ccc(OC)c(OC)c3)cc2NC1=O` (centres undefined), “active”. In the case of `COc1nc(Nc2nc3ccccc3c(=O)[nH]2)nc2ccc(C)cc12`, the call was active. Take `COc1cc(NC(=O)c2ccccc2NS(=O)(=O)c2ccc(Cl)s2)cc(OC)c1`: the outcome was active.

Consider `CN(c1ccccc1)S(=O)(=O)c1ccc(C(=O)Nc2nnc(-c3ccc(F)cc3)o2)cc1`, for which the result was active. Then `CC(Oc1ccc(Br)cc1)C(=O)Nc1nc(-c2ccccn2)cs1` (centres undefined), with “active”; and `O=C(O)CCSc1nnc(-c2ccc3c(c2)OCO3)o1`, with “active”. `Brc1ccc2ncnc(Nc3cccc4ccccc34)c2c1`: the molecule was called active. Regarding `O=S(=O)(c1ccc2c(c1)OCCO2)N1CCN(c2ncnc3sccc23)CC1`, the call was active. As for `N#CC1=C(N)N2C(=C(C#N)C1c1ccc(Br)cc1)Nc1ccccc12` (centres undefined), the result was active. In the case of `COc1ccc2c(C(=O)CCl)c[nH]c2c1`, the result was active. Then `S=C(NCCc1ccccc1)Nc1cccc2cnccc12`, with “active”; and `COc1ccccc1-c1nnc(SCC(=O)Nc2nc(-c3ccccc3)cs2)n1C`, with “active”; and `COc1ccc2[nH]c(=O)c3c(c2c1)OC(C)(C)C=C3`, with “active”. Consider `COc1ccccc1CN(Cc1nc2ccccc2c(=O)[nH]1)S(=O)(=O)c1ccc2ccccc2c1`, for which the molecule was classed as active. Then `Cc1ccc2[nH]c3c(N4CCN(Cc5ccccc5)CC4)ncnc3c2c1`, with “active”; and `Cc1cc(Cl)c(S(=O)(=O)N2CCCCCC2)cc1OCC(=O)NC1CCCCC1`, with “active”.

On to `COc1cccc(N2CCN(c3ncnc4c3[nH]c3ccc(F)cc34)CC2C)c1` (centres undefined), for which the molecule was called active. For the molecule `C=CCn1c(SCC(=O)Nc2sccc2C(N)=O)nc2sc(CC)cc2c1=O`, the result was active. Take `O=C(CCCc1nc(-c2ccc(Cl)cc2)no1)NC1CCCCC1`: the molecule was called active. For `Cc1cccc(NC(=S)N/N=C/c2ccc([N+](=O)[O-])s2)c1`, the molecule was called active. `Cn1cc(C(=O)CCl)c2ccccc21`: the call was active. Take `CC[C@@]1(O)C(=O)OCc2c1cc1n(c2=O)Cc2cc3c(N)cccc3nc2-1`: the call was active.

As for `COc1ccccc1N1CCN(c2nc(C)nc3c2oc2ccccc23)CC1.Cl`, the call was active. As for `Cc1ccc2nc(NC(=O)CSCC(=O)OCC(=O)c3ccc(Br)cc3)sc2c1`, the call was active.

On to `CCCCN(C)S(=O)(=O)c1ccc(C(=O)Nc2nnc(-c3cccs3)o2)cc1`, for which the call was active. `Cc1ccccc1-c1cc(C(=O)Nc2sc(C(=O)OC(C)C)c(C)c2C#N)c2ccccc2n1`: the molecule was called active. With `N=C1SCC(=O)N1c1ncc(Cc2cccc(Cl)c2)s1`, the result was active. Take `Cc1ccc2oc(Nc3nc(-c4ccccc4)cc(=O)[nH]3)nc2c1`: the call was active. As to `O=C(Nc1nc(-c2ccccc2)cs1)C1CCCN(S(=O)(=O)c2ccccc2)C1` (centres undefined), the result was active. Then `Cc1ccc(N=c2oc3cc(O)ccc3cc2C(N)=O)cc1`, with “active”. For `O=C(COc1ccc(Br)cc1Cl)NC(=S)N1CCc2ccccc21`, the outcome was active. For the molecule `Nc1ncnc(NCc2ccc(F)cc2)c1[N+](=O)[O-]`, the result was active. Then `COc1cccc(CN(C)C(=O)CNC(=O)c2ccc(-c3ccccc3)cc2)c1OC`, with “active”; and `CCc1cc(C(=O)NC2CCCc3c2cnn3-c2cccc(C)c2C)n(C)n1` (centres undefined), with “active”; and `CC1=C(C(=O)OCc2ccc3c(c2)OCO3)C(c2ccc(Cl)cc2)NC(=O)N1` (centres undefined), with “active”. For the molecule `CCC(C)Cn1c([O-])cc2nn(-c3nc4ccccc4s3)c(=O)c-2c1C.[Na+]` (centres undefined), the outcome was active. As for `CC(=O)n1cc(N(C(=O)CCl)c2ccccc2)c2ccccc21`, the entry is “active”.

With `Oc1c(I)cc(I)c2cccnc12`, the result was active.

Turning to `Cn1cc([N+](=O)[O-])c(C(=O)Nc2cc(Oc3ccccc3)cc([N+](=O)[O-])c2)n1`, the call was active. For `COc1ccc2cc3c(N)nn(C(=O)Cc4c[nH]c5ccccc45)c3nc2c1`, the molecule was classed as active. Turning to `CCOC(=O)CC1CCCCN1C(=O)c1cc(COc2cccc3cnccc23)on1` (centres undefined), the molecule was called active. Consider `Cc1cc(NC(=O)c2cccs2)n(-c2nc3ccccc3[nH]2)n1`, for which the result was active.

Consider `CC1=C(C(=O)NC2CCCc3c2cnn3-c2ccc(F)cc2F)OCCO1` (centres undefined), for which the result was active. In the case of `Cc1cc(C(=O)NC2CCCc3c2cnn3-c2ccc(C(C)(C)C)cc2)nn1C` (centres undefined), the molecule was classed as active.

As for `Cc1ccc2c(C(=O)CCl)c(C)[nH]c2c1`, the call was active.

Turning to `O=C(Nc1nnc(SCc2c(Cl)cccc2Cl)s1)c1cccc([N+](=O)[O-])c1`, the call was active.

For `CC(C)(C)OC(=O)NCC(=O)Oc1cc2oc(=O)cc(-c3ccccc3)c2cc1Cl`, the molecule was called active. Then `C/C(=N\NC(=O)c1cccc2ccccc12)c1ccccn1`, with “active”; and `COc1ccccc1-c1nnc(Sc2nc([N+](=O)[O-])nn2C)o1`, with “active”. With `O=C(Nc1ccc(S(=O)(=O)Nc2ccc(F)cc2)cc1)c1ccc(CN2CCOCC2)cc1`, the molecule was called active.

`COc1cc(SC)ccc1C(=O)Nc1nc2ccccc2[nH]1`: the outcome was active. Consider `CC(=O)c1cn(CCOc2ccccc2C)c2ccccc12`, for which the result was active. With `c1ccc(C2=Nn3c(nnc3-c3ccncc3)SC2)cc1`, the molecule was called active. In the case of `Cc1nc(N)c(C#N)c(-c2cccnc2)c1-c1ccccc1`, the molecule was classed as active.
